HCV inh – HCV inhibition; Huh7.5.1 HCVcc-Cre infection, luciferase reporter, 44 h; Potency, µM (titrated, usually from 41.8 µM), hits mostly inhibitors; actives 3.4% (n = 340,000); AID 651820; active means well fitted inhibition curve with a large enough effect; inconclusive means small, poorly fitted or top-dose-only effect, or another doubt; inactive means no such curve, though single readings can be large or run the other way
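Seed cells (1,000/well) for 4 h; treat with compound and infect with HCVcc-Cre, moi about 0.5. Incubate 44 h, then detect luciferase activity.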
HCMV inh – human cytomegalovirus inhibition; HFF cells, HCMV-luciferase reporter, 72 h; active compounds read low; activity change, negative = inhibition, % at 57.5 µM; actives 4.5% (n = 410,000); AID 1259415; in the data active means activity change below about -60%; inconclusive means no clear call, values can overlap the other calls; inactive means above about -39%
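Two-dose cell screen: HFF monolayers treated with compounds and infected with luciferase-expressing HCMV at 1 PFU/cell, 72 h at 37C, then lysed for luciferase measurement.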
VACV Venus inh – vaccinia inhibition (Venus reporter). Vaccinia virus Venus reporter expression, fluorescence. Potency, µM (top dose mostly 36.5 µM), actives largely listed as inhibitors. actives 0.46% (n = 330,000). AID 720580; calls by dose curve; tested in A549 cells; further: nearly all actives have a fitted effect of over 30% in size
FMDV antiviral – foot and mouth disease virus antiviral activity | actives 1.2% (n = 410,000) | Potency, µM (series often up to 57.9 µM), most hits filed as inhibitors | FMDV antiviral cell-based qHTS; calls by dose curve; tested in HEK293T cells; further: read-out not given here; nearly all actives have a fitted effect of over 45% in size
VACV mCherry inh – vaccinia inhibition (mCherry reporter). Potency, µM (series often up to 36.5 µM), most hits filed as inhibitors. actives 0.63% (n = 310,000). Vaccinia virus mCherry reporter infection, fluorescence. AID 720579; calls by dose curve; tested in A549 cells; further: nearly all actives have a fitted effect of over 35% in size
Hits are given with their value; n = inactive; u = inconclusive; x = no result shown; [ ] = another dose, or the depositor's remark. Most compounds without a hit are left out; they make up all but 7.3% or so of the library.

SMILES	HCV inh	HCMV inh	VACV Venus inh	FMDV antiviral	VACV mCherry inh
CCOC(=O)C(NC(=O)CC)(Nc1ccccc1OC)C(F)(F)F (configuration not stated)	n	n	n	n	x
COC(CNC(=O)c1ccc2c(c1)ncn2-c1cccc(F)c1)OC	n	-73	n	n	n
CCCCNC(=O)C1(C)CCC(=O)N1CCOC (configuration not stated)	x	n	n	n	n
CCN1C(=O)C(CC(=O)Nc2ccc(F)cc2)N(Cc2ccco2)C1=S (configuration not stated)	n	n	n	n	n
CCC1CN(C(=O)N2CCC(C(=O)NCc3cccc(C)c3)CC2)c2ccccc2O1 (configuration not stated)	x	n	n	u	n
Cc1ccc(CCNC(=O)c2cc3cc(S(=O)(=O)N4CCCCC4)ccc3n2C)cc1	x	n	u	u	u
CC(OC(=O)CCc1cc(C(C)(C)C)c(O)c(C(C)(C)C)c1)C(=O)NC1CC1 (configuration not stated)	u	n	n	n	13µM
Cc1ccc(Cl)cc1NC(=O)c1ccc(-c2nc(CSc3ccccc3)c(C)o2)cc1	x	u	n	u	n
CCOc1ccc(-n2c(=O)c3c(C)c(C(=O)N(C)C)sc3n(CC(=O)Nc3c(C)cc(C)cc3C)c2=O)cc1	x	n	n	n	n
COc1ccc(S(=O)(=O)N2CCOCC2)cc1NC(=O)COC(=O)c1[nH]c(C)c(C(C)=O)c1C	u	n	n	n	n
COc1ccc(C(C)=O)cc1COc1ccc(-n2cnnn2)cc1	10µM	n	n	n	x
COc1ccc(NC2Oc3cc4c(cc3C(c3cc(OC)c(OC)c(OC)c3)C2C)OCO4)cc1 (configuration not stated)	u	-77	u	n	u
C/C(=C\c1ccccc1F)C(=O)c1c(C)cc(C)[nH]c1=O	n	n	n	n	n
COc1ccc(-n2c(-c3ccc(F)cc3)cn3c4c(=O)n(C)c(=O)n(C)c4nc23)cc1	x	n	n	n	n
COc1ccc(-c2csc(NC(=O)c3ccc(N4C(=O)CCC4=O)cc3)n2)cc1	n	-67	x	u	x
Cc1ccc(CCNC(=O)c2sc3nc4n(c(=O)c3c2C)CCCC4)cc1	x	n	n	n	n
CC[C@@H]1C=C(C(=O)O)[C@H](c2ccc3c(c2)OCO3)N1S(=O)(=O)c1ccc(C)cc1	32µM	n	n	n	u
O=C(N/N=C/c1sc2ccccc2c1O)c1ccccc1	4.5µM	x	n	n	10µM
COc1cccc(N2CCN(c3c(C#N)c(C(F)(F)F)nn3C)CC2)c1	u	-94.3	n	u	x
CC(=O)c1ccc(C(=O)N(CCCN(C)C)c2nc3c(C)c(C)ccc3s2)cc1	x	n	n	n	n
CC(=O)N1CCc2c(sc3c2c(=O)n(CCc2ccccc2)c(=O)n3CC(=O)Nc2ccccc2F)C1	x	u	n	n	n
CC(=O)Nc1ccc(S(=O)(=O)Nc2cccc3cccnc23)cc1	n	-83	n	n	n
COc1ccc(C)cc1-n1nnc(C(=O)Nc2cccc(SC)c2)c1C	x	n	n	u	n
CCOC(=O)c1c(C)nc(C)c(C(=O)OCC)c1-c1ccccc1	n	n	x	n	x
Cc1cccc(N2CCN(S(=O)(=O)c3ccc4c(c3)NC(=O)C(C)S4)CC2)c1C (configuration not stated)	0.32µM	-79	x	n	x
SMILES	HCV inh	HCMV inh	VACV Venus inh	FMDV antiviral	VACV mCherry inh
Cc1cccc(NC(=O)CCS(=O)(=O)c2cc(Br)cc3c2N(C(=O)C2CC2)CC3)c1	x	n	n	n	n
O=C(CN1C(=O)c2ccccc2S1(=O)=O)Nc1cc(S(=O)(=O)N2CCOCC2)ccc1N1CCOCC1	x	x	n	x	n
COc1ccc(Cl)cc1C(=O)Nc1ccccc1N1CCN(C(=O)C(C)C)CC1	u	n	x	n	x
CC(C)(C)C(=O)N(Cc1ccc(Cl)cc1)c1cnccn1	u	-63.7	n	u	n
Cc1c(Cl)cccc1NC(=S)NCc1cccs1	u	-80	x	n	x
COc1cc(C2c3cc4c(cc3OC(NCCc3ccccc3)C2C)OCO4)cc(OC)c1OC (configuration not stated)	n	-82	u	n	u
Cc1nc(Nc2ccc(Cl)cc2)c2nnn(Cc3ccccc3)c2n1	31.6µM	n	n	n	n
CCC(=O)N/C(N)=N/c1nc(C)c2cc(C)c(C)cc2n1	u	n	u	n	u
COc1ccc(NC(C)=O)cc1NC(=O)C1(c2cccs2)CCOCC1	x	n	n	n	n
Cc1cc(C(=O)CSc2nc3ccccc3c(=O)[nH]2)c(C)n1CC1CCCO1 (configuration not stated)	11µM	u	n	u	u
Cc1ccc(C(=O)C(C(=O)/C=C/c2ccccc2)=C2SCCCS2)cc1	u	-97.1	u	11.2µM	u
Cc1ccc(CCNC(=O)C2CCN(S(=O)(=O)c3ccc4c(c3)NC(=O)C(C)S4)CC2)cc1 (configuration not stated)	6.3µM	u	n	32µM	n
O=C(NCc1cccnc1)/C(=C/c1ccc(-c2ccc(Cl)cc2)o1)S(=O)(=O)c1ccccc1	7.9µM	x	x	3.5µM	x
N=c1c2c(n(Cc3ccc(Br)cc3)c3c1CCC3)CCCC2	u	-95	x	40µM	x
Cc1nc2nc(SCC(=O)NCCCN3CCCCCC3)nn2c(C)c1Cc1ccccc1	n	-65	n	n	n
CCc1ccc(NCc2cc3ccc(OC)cc3n(CC(=O)Nc3ccc(F)cc3F)c2=O)cc1	x	n	n	n	n
O=C(Nc1ccc2nc3n(c(=O)c2c1)CCCCC3)c1cc([N+](=O)[O-])ccc1F	u	-72	x	32µM	x
CCOc1ccc(CNC(=O)C2CCN(C(=O)c3sccc3-n3cccc3)CC2)cc1	x	n	n	n	n
O[C@@H](c1cc(C(F)(F)F)nc2c(C(F)(F)F)cccc12)[C@H]1CCCCN1	8.9µM	n	u	n	u
COc1cc2[nH]c(=O)n(Cc3ccc(C(=O)NCc4ccccc4)cc3)c(=O)c2cc1OC	x	n	n	n	u
CC(CC(=O)Nc1ccc(Cl)c(S(=O)(=O)N2CCOCC2)c1)c1ccccc1 (configuration not stated)	2.5µM	-82	u	u	n
CN(C)c1ccc(C=NN2CCCCCC2)cc1	n	n	n	n	u
Cn1nc(-c2ccc(C(=O)Nc3cccnc3)cc2)c2ccccc2c1=O	n	n	n	u	n
O=C(O)c1cccc(-n2c(/C=C/c3ccc([N+](=O)[O-])cc3)nc3ccccc3c2=O)c1	n	-62	x	n	x
COc1ccccc1OCCn1cc(C(=O)c2ccco2)c2ccccc21	u	n	n	25µM	u
SMILES	HCV inh	HCMV inh	VACV Venus inh	FMDV antiviral	VACV mCherry inh
CC1(C(=O)NCc2ccccc2)CN(S(C)(=O)=O)CC(=O)N1CCCn1ccnc1 (configuration not stated)	x	n	n	n	n
COc1cc2ccccc2cc1C(=O)Nc1ccc(N2CCN(C(=O)C(C)C)CC2)cc1	10µM	n	x	u	x
CCNc1nc(-c2sc(NC(=O)C(C)(C)C)nc2C)c(-n2cc(-c3ccccc3)nn2)s1	x	-70.4	u	u	u
CCC1=Nc2cc(C(=O)NCCCOC)ccc2Sc2ccccc21	u	-75.9	u	n	n
C[C@]12CCC3C(CC[C@]4(O)CC(O)CC[C@@]34C=O)[C@]1(O)CCC2C1=CC(=O)OC1 (some centres not stated)	x	x	10µM	u	u
CCC1C(=O)NCCN1Cc1ccc2c(c1)CN(Cc1cccc(OC)c1OC)CCO2 (configuration not stated)	x	x	n	n	n
COc1ccc(COC(=O)C2=C(C)NC(=O)NC2c2ccc(OC)c(OC)c2)cc1 (configuration not stated)	n	n	x	n	x

High-throughput results: PubChem, National Center for Advancing Translational Sciences (NCATS)
